# Assay outcomes: PubChem, National Center for Advancing Translational Sciences (NCATS)
# The entries come from a sample that favours hits as a whole.
# Shiga inhibitor: A qHTS for Small Molecule Inhibitors of Shiga Toxin; Vero cells, Shiga toxin protein synthesis inhibition reporter; inhibition, % at 38.7 µM; 290,000 compounds, 9.2% hits; AID 2315, 2010; in the data active = inhibition mostly above about 28%, no sharp cut-off; inactive = mostly below about 43%; also: 0% is about no effect
# NS1 function inh: qHTS Assay for Inhibitors of Influenza NS1 Protein Function | 270,000 compounds, 0.4% hits | Potency, µM (series often up to 46.1 µM), for the others: at the highest dose activity, positive = more growth | AID 2326, 2010; calls by dose curve; also: potency is read from the fitted curve at half-maximal effect; actives are rising curves; nearly all actives have a fitted effect of over 50% in size
#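 Growth recovery, yeast-based: influenza A NS1 expressed in S. cerevisiae causes slow growth, and suppressors are detected by OD600. The parent strain without NS1 is used as positive control.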
# AmpC inh no detg: qHTS Inhibitors of AmpC Beta-Lactamase (assay without detergent); P00811; AmpC nitrocefin hydrolysis, absorbance 480 nm, 0.0001% Triton; Potency, µM (titrated, usually from 57.1 µM), inactives show top-dose activity change, negative = inhibition, usual class: inhibitors; 330,000 compounds, 0.52% hits;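 also: potency is read from the fitted curve at half-maximal effect; plate controls were no compound for no effect and no enzyme for full effect; nearly all actives have a fitted effect of over 20% in size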
# Target sequence (P00811 whole entry, looked up): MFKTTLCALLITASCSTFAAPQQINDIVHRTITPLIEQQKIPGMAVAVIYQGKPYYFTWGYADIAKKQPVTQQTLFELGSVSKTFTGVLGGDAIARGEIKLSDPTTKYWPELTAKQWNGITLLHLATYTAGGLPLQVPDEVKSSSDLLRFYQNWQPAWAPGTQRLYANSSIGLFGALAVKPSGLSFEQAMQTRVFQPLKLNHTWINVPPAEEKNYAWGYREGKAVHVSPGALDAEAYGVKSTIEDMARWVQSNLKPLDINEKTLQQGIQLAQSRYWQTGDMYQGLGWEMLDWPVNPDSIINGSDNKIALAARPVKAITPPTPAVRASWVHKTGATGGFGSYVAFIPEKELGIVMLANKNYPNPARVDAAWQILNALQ
#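 AmpC (5.3 nM in the dispensed reagent) in 20 mM phosphate pH 7.0 with 0.01% (detergent screen) or 0.0001% Triton X-100 was preincubated with compounds for 15 min at room temperature. Nitrocefin was then added from an 800 uM solution, and hydrolysis was followed at 480 nm.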
# CHX counter: Cycloheximide Counterscreen for Small Molecule Inhibitors of Shiga Toxin. AID 2314, 2010. max response, %. 300,000 compounds, 12% hits. cell reporter, cycloheximide protein synthesis inhibition counterscreen; in the data active = max response mostly above about 13%, no sharp cut-off; inactive = mostly below about 14%; also: read at 38.3 µM for the half of the compounds with a filed dose; 0% is about no effect
# AmpC detergent: qHTS Inhibitors of AmpC Beta-Lactamase (assay with detergent); Potency, µM (doses to about 114 µM), for inactives: at the top dose activity change, negative = inhibition, actives largely listed as inhibitors; 370,000 compounds, 0.041% hits; AID 485294, 2010; AmpC hydrolysis of nitrocefin, absorbance 480 nm, 0.01% Triton; P00811;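 also: potency is read from the fitted curve at half-maximal effect; 0% = no-compound wells and -100% = no-enzyme wells; nearly all actives have a fitted effect of over 25% in size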
#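 AmpC (5.3 nM in the dispensed reagent) in 20 mM phosphate pH 7.0 with 0.01% (detergent screen) or 0.0001% Triton X-100 was preincubated with compounds for 15 min at room temperature. Nitrocefin was then added from an 800 uM solution, and hydrolysis was followed at 480 nm.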
# Numbers without * were called inactive; u = inconclusive; x = no result given; + = active, no number; [ ] = remark or other dose. Unless noted, calls follow the shape of the dose curve; as a rule, active = well fitted curve in the direction sought with a large enough effect; inconclusive = small, poorly fitted or top-dose-only effect, or another doubt; inactive = no such curve, though single readings can be large; an effect the other way counts as inactive or inconclusive.
SMILES,Shiga inhibitor,NS1 function inh,AmpC inh no detg,CHX counter,AmpC detergent
O=C(O)c1ccc(N/N=C/c2ccc(-c3ccccc3Cl)o2)cc1,100*,6%,-36%,50*,0%
COc1ccc2[nH]cc(CCNC(=O)c3cnn(-c4ccc(C)cc4)c3C3CCN(C(=O)OC(C)(C)C)CC3)c2c1,x,x,x,x,16%
COCCOC(=O)C1=C(C)N=C2SCCC(=O)N2C1c1ccc(OCc2ccccc2)c(OC)c1 (stereo unspecified),x,x,x,x,-13%
Cc1cccc2cc(C#N)c(SCc3nnc(-c4ccccc4[N+](=O)[O-])o3)nc12,9,0%,-12%,0,-8%
CCS(=O)(=O)N1Cc2ccccc2CC1C(=O)Nc1ccccc1OC (stereo unspecified),12,-2%,2%,9,1%
CC(OC(=O)CNC(=O)c1ccccc1F)C(=O)Nc1nc(-c2ccccc2)cs1 (stereo unspecified),101*,-39%,20%,66*,4%
Cc1nc2ccc(NC(=O)c3cccc(C(F)(F)F)c3)cc2o1,60,-11%,-2%,21*,0%
COc1ccc(/C=C/C(=O)NC(=S)NCC2CCCO2)cc1 (stereo unspecified),53,x,-9%,17,4%
CC(C)n1c(SCC(=O)c2ccc3c(c2)OCCO3)nc2c1c(=O)n(C)c(=O)n2C,24,-26%,-11%,-1,-7%
Cc1cc(C)cc(NC(=O)C2CCCN(c3ncccn3)C2)c1 (stereo unspecified),2,-2%,-17%,11*,1%
Cn1nccc1C(=O)Nc1ccc2c(c1)OCO2,107*,11%,-15%,28*,-12%
COc1ccc(NCC(=O)N/N=C/C=C\c2ccccc2)cc1,19*,26%,-3%,21*,7%
COc1ccc(/C(N)=N/OC(=O)C2CCCCC2)cc1OC,78*,-40%,-9%,50*,3%
O=C(CCC(=O)N(CC(=O)NC1CCCCC1)c1ccc2c(c1)OCCO2)Nc1ccccn1,15,1%,-8%,21*,-5%
Oc1ccc2cc(Br)ccc2c1CN1CCCC1,-6,x,-54%,-1,-12%
Cc1ccc(O)c(-c2cc(C(=O)Nc3cccnc3)[nH]n2)c1,80*,6%,-35%,31*,-6%
Cc1cc(CNC(=O)COc2ccccc2F)c2ccccc2n1,87*,3%,0%[2.29 µM],37*,1%
COc1cccc2cc(-c3nc(-c4cccs4)no3)c(=O)oc12,x,x,x,x,6%
CCOC(=O)c1cnc2c(ccc3ccccc32)c1NCCCN(C)C,131*,-5%,115%,33*,-12%
CN(CC(=O)Nc1ccc(N2CCOCC2)cc1)C(=O)CCNC(=O)c1ccc(Br)cc1,x,x,10%,x,-9%
COc1ccc(/C=C/c2nc(-c3ccccc3O)n[nH]2)cc1OC,23*,-28%,70%,20*,u
O=C(N/N=C/c1ccccn1)c1ccc(N/N=C/c2ccccn2)cc1,63*,x,29%,29*,7%
O=C(CSc1nc2cc3ccccc3cc2[nH]1)Nc1cccc(C(F)(F)F)c1,x,x,x,x,4%
CSCC(=O)Nc1nc(-c2ccc3c(c2)OCCO3)cs1,119*,x,-47%,51*,-2%
CC(C)c1ccc2nc3sc(C(=O)N4CCc5ccccc5C4)c(N)c3cc2c1,118,u,-36%,24*,u
SMILES,Shiga inhibitor,NS1 function inh,AmpC inh no detg,CHX counter,AmpC detergent
C=C(C)COc1ccc(-c2ncncc2Oc2ccc(OC)cc2)c(O)c1,85*,-47%,-1%,28*,11%
Cc1cccc(N=Nc2cnc(N)s2)c1,49*,-7%,-35%,47*,9%
CC(CCc1ccccc1)NC(=O)C(=O)Nc1ccccc1 (stereo unspecified),100*,14%,-17%,56*,3%
O=C(c1cnn(-c2ccc(F)cc2)c1-n1cccc1)N1CCN(c2cccc(Cl)c2)CC1,x,x,x,x,1%
CC(C)OCCCNC(=O)c1cccc2c1C(=O)c1ccc(Cl)cc1S2(=O)=O,x,x,-4%,x,2%
CCOC(=O)C1(Cc2ccc(OC)cc2)CCN(C(=O)c2cc3ccccc3[nH]2)CC1,118*,x,0%,54*,-1%
O=C(c1ccccc1)N1CCN(c2ncnc3c2cnn3-c2ccccc2)CC1,17,0%,2%,14,-12%
COc1cccc(OCCNc2ccc([N+](=O)[O-])cn2)c1,x,x,-26%,x,-4%
O=C(Nc1ccccc1)Nc1ccc(Br)cc1F,110*,-12%,-26%,31*,-7%
O=C1c2cccc3c(N4CCCCC4)ccc(c23)C(=O)N1c1cccc(O)c1,90*,4%,-17%,61*,-1%
CN(Cc1nc(-c2ccccn2)no1)S(=O)(=O)c1ccccc1,61*,1%,-4%,24*,-14%
Cc1ccc(O)c(N=Nc2ccccc2)n1,x,-30%,x,x,x
CCCCOC(=O)Nc1nc2ccccc2s1,69*,0%,-9%,26*,1%
COc1cc2[nH]c(=O)n(CCCC(=O)N(C)Cc3ccccc3)c(=O)c2cc1OC,x,x,x,x,-1%
CC(C)(C)NC(=O)C(c1ccncc1)N(C(=O)Cn1nnc(-c2ccc(F)cc2)n1)c1cccc(F)c1 (stereo unspecified),56,1%,-20%,29*,0%
Cc1ccc(-c2nnc(CSc3nnc(C)s3)o2)cc1,80,-87%,1%,33*,-14%
CCn1c(-c2ccc(N(C)C)cc2)nc2ccccc21,73,-39%,-32%,23,1%
CCOc1ccc(C(=O)N2CCC(c3ccncc3)CC2)cc1,x,x,x,x,7%
COc1ccc(Cc2nc3ccc(C(=O)N(C)Cc4cc(C)[nH]n4)cc3o2)cc1OC,2,-6%,52%,15,-3%
CCOc1cc(C(=O)NCc2ccc3c(c2)CCN3C(=O)c2ccc(F)cc2)cc(OCC)c1OCC,x,x,x,x,-9%
CC(=O)Nc1ccc(C(=O)N/N=C/c2cccnc2)cc1,-7,7%,-16%,-2,u
O=C(N/N=C/c1c(Cl)cccc1Cl)c1cccc(F)c1,14,-6%,-19%,17,1%
O=C(N/N=C/c1ccccc1OC(F)F)C1=COCCO1,64*,x,-13%[11.4 µM],27*,-9%
c1ccc(NCc2nc3ccccc3n2CCOc2ccccc2)cc1,+,-8%,-17%,16*,-11%
CCC(=O)Nc1ccc2c(c1)ncn2-c1ccc(OC)cc1,66*,11%,-12%,46*,8%
Cn1c(=O)[nH]c(=O)c2c1nc(CN1CCN(c3cccc(Cl)c3)CC1)n2Cc1ccccc1Cl,-3,-66%,45µM*,-1,u
O=C(CCCn1c(=O)[nH]c2cc(Cl)ccc2c1=O)NCCC1=CCCCC1,15,0%,-11%,-2,-1%
Cc1c(C)n(Cc2ccccc2)c2ncnc(NCCN(C)C)c12,-2,1%,18%,-3,4%
Nc1c(C(=O)c2ccccc2)sc2nsc(SCCN3CCCC3)c12,104*,-1%,47%,40*,-3%
